In PubChem BioAssay (NCI):
About 79,000 compounds went through this panel and 15% of them were active in at least one assay; those are over-represented in the sample as a whole. Cut-off read from the data, not from the text of the source: active = growth inhibition above about 70%; inactive = the rest.

What was measured:
[1] = NCI Yeast Anticancer Drug Screen. Data for the rad52 strain (AID 147);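 note: 0% = growth of vehicle-treated control cultures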; settings: S. cerevisiae rad52 mutant growth inhibition, active compounds read high
Outline: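 Vehicle-treated cultures served as the reference for growth inhibition of compound-exposed yeast bearing a DNA repair mutation.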

[2] = NCI Yeast Anticancer Drug Screen. Data for the rad50EPP+ strain (AID 151);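 note: 0% = growth of vehicle-treated control cultures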; settings: S. cerevisiae rad50 mutant strain, active compounds read high
Outline: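 In this screen, rad50EPP+ yeast were exposed to compounds. Growth inhibition was scored against vehicle-treated controls.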

[3] = NCI Yeast Anticancer Drug Screen. Data for the mgt1 strain (AID 153); settings: S. cerevisiae mgt1 mutant growth inhibition, active compounds read high
Outline: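 mgt1 strain exposed; growth vs vehicle control recorded as inhibition.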

[4] = NCI Yeast Anticancer Drug Screen. Data for the rad50 strain (AID 155);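 note: 0% = growth of vehicle-only cultures of the same strain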; settings: S. cerevisiae rad50 strain growth inhibition, active compounds read high
Outline: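 Readout: growth inhibition relative to vehicle-treated cultures. Compound exposure was carried out in a genetically defined yeast strain deficient in DNA damage repair.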

[5] = NCI Yeast Anticancer Drug Screen. Data for the mec2-1 strain (AID 157); settings: S. cerevisiae mec2-1 strain, active compounds read high
Outline: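 Vehicle-treated cultures served as reference for growth inhibition of compound-exposed mec2-1 yeast.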

[6] = NCI Yeast Anticancer Drug Screen. Data for the rad14 strain (AID 159);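 note: 0% = growth of vehicle-treated control cultures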; settings: S. cerevisiae rad14 strain growth inhibition, active compounds read high
Outline: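 Growth inhibition vs vehicle controls; genetically altered yeast strain (DNA damage repair defect) treated with test compounds.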

[7] = NCI Yeast Anticancer Drug Screen. Data for the sgs1 mgt1 strain (AID 161);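 note: 0% = growth of cultures given vehicle only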; settings: S. cerevisiae sgs1 mgt1 strain, active compounds read high
Outline: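 Inhibition of yeast growth, normalised to vehicle-treated controls, is reported for a strain bearing genetic alterations in DNA damage repair.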

[8] = NCI Yeast Anticancer Drug Screen. Data for the CLN2oe strain (AID 163);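 note: 0% = growth of vehicle-only control cultures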; settings: S. cerevisiae CLN2oe strain, active compounds read high
Outline: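 Inhibition relative to vehicle-treated yeast is reported. Cells: strain with genetic alteration in cell-cycle control, grown with compound.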

[9] = NCI Yeast Anticancer Drug Screen. Data for the cln2 rad14 strain (AID 165);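 note: 0% = growth equal to vehicle treated cultures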; settings: S. cerevisiae cln2 rad14 strain, active compounds read high
Outline: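 Each compound was tested on cln2 rad14 yeast. Inhibition of growth was calculated against vehicle-exposed controls.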

[10] = NCI Yeast Anticancer Drug Screen. Data for the bub3 strain (AID 167); settings: S. cerevisiae bub3 mutant strain, active compounds read high
Outline: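 Readout: yeast growth inhibition, expressed relative to vehicle-only wells. The test organism is a mutant strain from a panel with lesions in DNA repair or checkpoint genes.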

[11] = NCI Yeast Anticancer Drug Screen. Data for the wt2 strain (AID 169);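 note: 0% = growth of vehicle-treated yeast cultures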; settings: S. cerevisiae wt2 strain growth inhibition, active compounds read high
Outline: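 Inhibition of yeast growth was determined after compound treatment, normalised to controls receiving only vehicle.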

[12] = NCI Yeast Anticancer Drug Screen. Data for the mlh1 strain (AID 171);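 note: 0% = growth of vehicle-treated control cultures of the same strain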; settings: S. cerevisiae mlh1 strain growth inhibition, active compounds read high
Outline: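 Vehicle-normalised growth inhibition of a repair- or checkpoint-altered yeast strain following compound treatment.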

[13] = NCI Yeast Anticancer Drug Screen. Data for the sgs1 strain (AID 173);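 note: 0% = growth of vehicle-only control cultures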; settings: S. cerevisiae sgs1 mutant, active compounds read high
Outline: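 Screen format: yeast with repair or checkpoint alterations, compound exposure, growth read relative to vehicle.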

[14] = NCI Yeast Anticancer Drug Screen. Data for the mlh1 rad18 strain (AID 175); settings: S. cerevisiae mlh1 rad18 strain growth inhibition, active compounds read high
Outline: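 Vehicle-treated cultures served as the reference for growth inhibition in a yeast strain carrying DNA damage repair alterations exposed to each compound.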

[15] = NCI Yeast Anticancer Drug Screen. Data for the rad18 strain (AID 177); settings: S. cerevisiae rad18 mutant growth inhibition, active compounds read high
Outline: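 Test articles were incubated with altered yeast defective in DNA damage repair. Results are given as inhibition of growth versus vehicle.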

[16] = at 5.0 µM (retest, dose inferred, filed as 0.5)
[17] = at 50.0 µM (retest, dose inferred, filed as 5.0)

Measured: growth inhibition

COc1ccc2nc3c([N+](=O)[O-])ccc(NCCN(C)C)c3c(NCCN(C)C)c2c1
inactive: [1]; at 1.2 µM 15% | [1]; at 3.7 µM 10% | [1]; at 11.0 µM 26% | [1]; at 33.0 µM 28% | [1]; at 100.0 µM 23% | [2]; at 1.2 µM 0% | [2]; at 3.7 µM 3% | [2]; at 11.0 µM 1% | [2]; at 33.0 µM 5% | [2]; at 100.0 µM 14% | [3]; at 1.2 µM 0% | [3]; at 3.7 µM 2% | [3]; at 11.0 µM 1% | [3]; at 33.0 µM 1% | [3]; at 100.0 µM 2% | [4]; at 1.2 µM -1% | [4]; at 3.7 µM 0% | [4]; [16] 16% | [4]; at 11.0 µM 0% | [4]; at 33.0 µM 2% | [4]; [17] 33% | [4]; at 50.0 µM 26.9% | [4]; at 100.0 µM 12% | [5]; at 1.2 µM -1% | [5]; at 3.7 µM -4% | [5]; [16] 15% | [5]; at 11.0 µM -5% | [5]; at 33.0 µM 0% | [5]; [17] 17% | [5]; at 50.0 µM 35% | [5]; at 100.0 µM 3% | [6]; at 1.2 µM -2% | [6]; at 3.7 µM -3% | [6]; at 11.0 µM -3% | [6]; at 33.0 µM -4% | [6]; at 100.0 µM 1% | [7]; [16] -2% | [7]; [17] 14% | [7]; at 50.0 µM 3.95% | [8]; at 1.2 µM -5% | [8]; at 3.7 µM -1% | [8]; at 11.0 µM 1% | [8]; at 33.0 µM -5% | [8]; at 100.0 µM -5% | [9]; [16] 29% | [9]; [17] 61% | [9]; at 50.0 µM 62.4% | [10]; at 1.2 µM -3% | [10]; at 3.7 µM -7% | [10]; [16] 14% | [10]; at 11.0 µM 1% | [10]; at 33.0 µM -3% | [10]; [17] -1% | [10]; at 50.0 µM 20.4% | [10]; at 100.0 µM -3% | [11]; at 1.2 µM -3% | [11]; at 3.7 µM 0% | [11]; at 11.0 µM -1% | [11]; at 33.0 µM -1% | [11]; at 100.0 µM -2% | [12]; at 1.2 µM -1% | [12]; at 3.7 µM -2% | [12]; at 11.0 µM -1% | [12]; at 33.0 µM -1% | [12]; at 100.0 µM 1% | [13]; at 1.2 µM 3% | [13]; at 3.7 µM 6% | [13]; at 11.0 µM 2% | [13]; at 33.0 µM 2% | [13]; at 100.0 µM 2% | [14]; [16] -7% | [14]; [17] 24% | [14]; at 50.0 µM -21.4% | [15]; at 1.2 µM 6% | [15]; at 3.7 µM 6% | [15]; at 11.0 µM 7% | [15]; at 33.0 µM 1% | [15]; at 100.0 µM -6%
